The source made the active and inactive calls.

Assay [1] addresses Albumin (Bos taurus) (UniProt P02769). Nature of the assay: bovine serum albumin binders on microarray, profiling panel, artefact control for SMM control protein annotation, biochemical, small-molecule microarray, Alexa647 label, 635/667 nm fluorescence (AID 1118).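 Further: score merges 667 nm emission intensity and signal-to-noise per printed compound spot.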 The note with it: BSA-A647 binding, fluorescence 635 nm, higher = more signal.
The nature of assay [2]: small-molecule microarray binders of probe aXIP, primary screen, biochemical, NeuroSMM set, 635/667 nm fluorescence (AID 1119).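 Further: probe is the protein aXip251-270 applied at 1 µg/mL to compound-printed slides; binding of probe to printed compounds measured as 667 nm fluorescence plus signal to noise.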 The note with it: higher = more signal, called active from +8 up or from −8 down.
Assay [3] is described as follows: small-molecule binders of probe aNOTCH3, primary screen, biochemical, small-molecule microarray, 635/667 nm fluorescence (AID 1120).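 Further: probe is a biotin-tagged antibody raised against NOTCH3 rather than NOTCH3 protein; score merges spot fluorescence near 667 nm with spot signal to noise.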 As to conditions: higher = more signal.
Assay [4] in a line: small-molecule binders of probe aNOTCH2, primary screen, biochemical, small-molecule microarray, 635/667 nm fluorescence (AID 1121).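 Further: score merges feature fluorescence read at 667 nm with its signal to noise.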 As to conditions: higher = more signal.
The target of assay [5] is Carbonic anhydrase 2 (Homo sapiens) (UniProt P00918). Nature of the assay: CAII small-molecule binders, profiling panel, biochemical, small-molecule microarray, Alexa647-labelled CAII (AID 1122). As to conditions: CAII-A647 binding fluorescence, higher = more signal.
The nature of assay [6]: COS7 lysate on small-molecule microarray, probe aHis, 635 nm (AID 1123).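 Further: z-score combines 667nm fluorescence intensity with signal-to-noise per printed compound spot.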 As to conditions: COS7 cell lysate, fluorescence, higher = more signal.
A short description of assay [7]: compound binding in COS7 lysate, probe aLAP1, primary screen, cell lysate, small-molecule microarray (AID 1124).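 Further: lysate comes from COS7 cells expressing LAP1 and is applied at 0.3 µg/mL; score merges spot fluorescence near 667 nm with signal-to-noise over triplicate slides.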 The note with it: probe aLAP1, fluorescence, higher = more signal.
For assay [8], the system named is Sam68 (KHDRBS1). Nature of the assay: Sam68 small-molecule binders, primary screen, biochemical, small-molecule microarray, 635 nm fluorescence (AID 1125).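 Further: score merges 667 nm channel intensity with signal to noise over triplicate slides.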 As to conditions: small-molecule microarray binding, higher = more signal.
Assay [9] deals with Chordin-like protein 2 (CHRDL2). Nature of the assay: CHRDL2 small-molecule binders, primary screen, biochemical, small-molecule microarray, 635 nm fluorescence (AID 1126).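 Further: printed compound slides probed with Chrdl2 protein at 4 µg/mL for 1 h at 4 C; score merges 667 nm emission intensity with signal to noise over three replicate slides.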 As to conditions: small-molecule microarray binding, fluorescence 635 nm; higher = more signal.
In assay [10] the target is Concanavalin-A (Canavalia ensiformis) (UniProt P02866). The experiment in a line: ConA small-molecule binders, primary screen, artefact control for SMM control protein annotation, biochemical, small-molecule microarray, Alexa647 label, 635 nm (AID 1127).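 Further: z combines 667 nm emission intensity with signal-to-noise across three replicate slides.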 As to conditions: ConA-A647 binding fluorescence, higher = more signal.
Chain of Concanavalin-A (Canavalia ensiformis) (P02866 whole entry, looked up): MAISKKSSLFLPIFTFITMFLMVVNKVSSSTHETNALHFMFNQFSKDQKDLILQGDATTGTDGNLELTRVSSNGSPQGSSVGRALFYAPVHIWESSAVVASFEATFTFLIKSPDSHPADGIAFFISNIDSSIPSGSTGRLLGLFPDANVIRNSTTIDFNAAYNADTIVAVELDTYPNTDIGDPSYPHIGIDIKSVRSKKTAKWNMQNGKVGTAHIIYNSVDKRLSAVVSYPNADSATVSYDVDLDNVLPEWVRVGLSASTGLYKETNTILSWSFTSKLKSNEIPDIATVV

Chain of Albumin (Bos taurus) (P02769 whole entry, looked up): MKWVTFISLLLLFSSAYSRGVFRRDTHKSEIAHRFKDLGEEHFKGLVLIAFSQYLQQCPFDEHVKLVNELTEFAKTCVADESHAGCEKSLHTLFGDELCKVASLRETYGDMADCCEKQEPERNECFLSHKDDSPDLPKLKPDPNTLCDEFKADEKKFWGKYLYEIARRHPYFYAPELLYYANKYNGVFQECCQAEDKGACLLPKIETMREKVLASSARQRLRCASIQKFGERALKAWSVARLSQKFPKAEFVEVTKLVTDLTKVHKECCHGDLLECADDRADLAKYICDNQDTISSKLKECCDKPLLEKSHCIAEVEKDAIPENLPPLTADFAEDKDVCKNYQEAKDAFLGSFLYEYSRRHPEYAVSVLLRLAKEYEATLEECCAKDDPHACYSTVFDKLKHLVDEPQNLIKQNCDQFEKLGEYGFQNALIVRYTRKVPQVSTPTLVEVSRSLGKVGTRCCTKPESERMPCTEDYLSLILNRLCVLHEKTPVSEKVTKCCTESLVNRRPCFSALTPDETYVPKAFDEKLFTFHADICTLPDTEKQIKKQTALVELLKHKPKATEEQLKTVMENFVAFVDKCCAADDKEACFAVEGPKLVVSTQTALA

Regarding `CC[C@H](C)C(=O)O[C@H]1CC[C@]2(C)C3=C(CCC2C1(C)C)[C@]1(C)CC[C@H]([C@H](C)CCCC(C)C)[C@@]1(C)CC3` (stereo not given in full), the composite z-score in assay [1] is -0.0017; in assay [3], -0.0947; in assay [4], -0.146; in [5], -0.0247; in [6] it was 0.627; in assay [7], -0.329. For the same compound, the composite z-score turned out to be 0.329 in assay [8], 0.367 in [9] and 0.515 in assay [10]. The composite Z-score in assay [2] was -0.014 (inactive).

Turning to `COCCCNC(=O)[C@@H]1c2ccccc2C(=O)N(Cc2cc(C(F)(F)F)cc(C(F)(F)F)c2)[C@H]1c1ccc(CO)cc1`, the composite z-score in assay [1] is -0.873; in assay [3], 0.531; in [4], 0.0282; in assay [5] it was 0.685; in [6] it was 1.68; in assay [7], -0.182. Besides, the composite z-score in assay [8] is 0.299; in [9] it was -0.716; in [10] it was -1.06. For the same compound, the composite Z-score in [2] was -0.0722 (inactive).

As to `C=CCNC(=O)[C@@H]1[C@H]2C(=O)O[C@H](c3ccccc3)[C@H](c3ccccc3)N2[C@H](c2ccccc2OCCO)[C@@]12C(=O)N(C(=O)OCCOC)c1ccc(C#CCCO)cc12`, the composite z-score in assay [1] is 0.538; in assay [3] it was 0.0807; in [4] it was -0.112; in assay [5], 0.64; in assay [6], 0.797; in assay [7], 0.77. The composite z-score in assay [8] came to 1.29; in assay [9] it was 0.0117; in assay [10], 0.953. Moreover, the composite Z-score in [2] was -0.0086 (inactive).

For the compound `CC(C)(C)N1CC=CC23O[C@@H]4/C=C\CCCOC(=O)C4[C@H]2C(=O)N(CCCCCCO)[C@@H]3C1=O` (stereo not given in full), the composite z-score in assay [1] was 0.708; in assay [3], -0.284; in [4] it was -0.117; in assay [5], 0.938; in [6] it was 0.185; in assay [7] it was 0.495. Further, the composite z-score in [8] was -1.35; in assay [9], -1.25; in [10] it was -1.42. The composite Z-score in assay [2] is -0.617 (inactive).

For the compound `COCCOC(=O)N1C(=O)[C@@]2(c3cc(C#CCCO)ccc31)[C@H](c1ccccc1OCCO)N1[C@H](c3ccccc3)[C@H](c3ccccc3)OC(=O)[C@H]1[C@@H]2C(=O)N1CCc2cc(OC)c(OC)cc2C1`, the composite z-score was 0.329 in assay [1]; 0.0562 in assay [3]; -0.101 in [4]; 0.4 in [5]; 1.85 in assay [6]; 1.02 in [7]. The composite z-score in [8] turned out to be 1.31; in assay [9], 0.469; in assay [10], 1.09. Further, in [2], the composite Z-score is 0.339 (inactive).

Regarding `CN(C)CCCC[C@@H]1NC(=O)[C@@H]2C[C@H](C(=O)NCc3ccc(F)cc3)[C@H](c3ccc(O)cc3)N2C1=O`, the composite z-score is -0.16 in assay [1]; 0.0562 in assay [3]; -0.0974 in assay [4]; 0.609 in [5]; 0.901 in assay [6]; 0.339 in assay [7]. Also, the composite z-score in assay [8] amounted to 0.17; in assay [9], 0.0978; in assay [10], 0.911. For the same compound, the composite Z-score in assay [2] was 0.0275 (inactive).

In the case of `CC(C)C(=C=CC[C@@H](O)c1ccc(OCCO)cc1)CCO`, the composite z-score in [1] is 0.261; in assay [3], -0.0259; in assay [4], -0.14; in assay [5], 0.601; in assay [6], 0.583; in [7], -0.178. Besides, the composite z-score came out at 0.275 in [8], 0.184 in assay [9] and 0.224 in assay [10]. Moreover, in assay [2], the composite Z-score was -0.488 (inactive).

For the compound `O=C1C2C=CC(C(O)c3ccc([N+](=O)[O-])cc3)N(Nc3ccccc3)C2C(=O)N1c1ccccc1` (stereo not given), the composite z-score is 0.822 in assay [1]; 0.261 in assay [3]; -0.0591 in assay [4]; 0.77 in assay [5]; 1.42 in [6]; -0.163 in [7]. Also, the composite z-score in assay [8] was 0.594; in [9], -0.225; in assay [10], 0.49. Besides, the composite Z-score in [2] was -0.0589 (inactive).

As to `COc1cc2c(cc1O)C(C1CC1)N(Cc1ccc([N+](=O)[O-])o1)CC2` (stereo not given), the composite z-score in [1] was 0.959; in assay [3], 0.0159; in assay [4], -0.0826; in assay [5], 0.717; in [6], 1.42; in assay [7] it was 1.03. Moreover, the figures for the composite z-score in assay [8], in [9] and in assay [10] were 0.835, -0.465 and 0.934, respectively. Also, the composite Z-score in assay [2] was 0.676 (inactive).

On to `C=CCN1C(=O)[C@]2(O[C@H](CCO)[C@@H]([Si](C)(C)c3ccc(OC)cc3)[C@@H]2C)c2ccccc21`, for which the composite z-score in [1] is 0.482; in [3], -0.157; in assay [4] it was -0.129; in [5], 0.277; in assay [6], 0.621; in [7] it was -0.116. In addition, the composite z-score was -0.241 in assay [8], -0.884 in assay [9] and 0.201 in assay [10]. Further, the composite Z-score in assay [2] was -0.291 (inactive).

Take `COCC1=C([C@H](O)CCc2ccccc2)[C@H](CO)n2c(=O)n(-c3ccccc3)c(=O)n2C1`: the composite z-score in assay [1] is -0.442; in assay [3] it was -0.0014; in [4], -0.212; in assay [5], -0.447; in [6], -0.303; in [7], -0.469. The results for the composite z-score in assay [8], in assay [9] and in assay [10] were -0.73, 0.319 and 0.134, respectively. In addition, the composite Z-score in [2] was 0.0423 (inactive).

In the case of `CC(C)[C@@H](C(=O)O)n1cc(-c2ccccc2)nn1`, the composite z-score is 0.739 in [1]; -0.0225 in [3]; -0.0454 in [4]; 0.39 in assay [5]; 0.575 in assay [6]; 0.547 in assay [7]. Also, the composite z-score was 1.06 in assay [8], -0.145 in assay [9] and 1.12 in assay [10]. For the same compound, the composite Z-score in assay [2] is 0.0388 (inactive).

For the compound `C=C(CCCC)C(=O)CC[C@H](OC(C)=O)c1ccccc1OCCO`, the composite z-score in [1] is 0.326; in [3] it was 0.156; in [4], -0.0242; in assay [5], 0.113; in assay [6] it was 0.0794; in assay [7] it was 0.277. Further, the composite z-score in assay [8] was 0.368; in assay [9], 0.544; in [10] it was -0.0099. Moreover, the composite Z-score in assay [2] is 0.7 (inactive).

For the origin of these results see PubChem BioAssay.
